Assay results as given in ChEMBL document CHEMBL3433997, “St. Jude Leishmania screening dataset” (2016).

Tests used:
Type in all cases: functional
[1] = biological target: Solute carrier family 2, facilitated glucose transporter member 1 (Homo sapiens) (UniProt P11166); assay: ST_JUDE_LEISH: Cytotoxicity at 2uM final concentration against transgenic Leishmania Mexicana promastigotes LmGLUT1 that are glucose transport deficient and complemented with the human glucose transporter GLUT1. Activity is measured by DNA content using SYBR green in vitro
[2] = biological target: Hexose transporter 1 (Plasmodium falciparum) (UniProt O97467); assay: ST_JUDE_LEISH: Cytotoxicity at 2uM final concentration against transgenic Leishmania Mexicana promastigotes LmPfHT that are glucose transport deficient and complemented with the Plasmodium falciparum hexose transporter. Activity is measured by DNA content using SYBR green in vitro
[3] = biological target: Glucose transporter (Leishmania mexicana) (UniProt O61059); assay: ST_JUDE_LEISH: Cytotoxicity at 2uM final concentration against transgenic Leishmania Mexicana promastigotes LmGT2 that are glucose transport deficient and complemented with the L. Mexicana glucose transporter 2. Activity is measured by DNA content using SYBR green in vitro

Chain of Solute carrier family 2, facilitated glucose transporter member 1 (Homo sapiens) (P11166 whole entry): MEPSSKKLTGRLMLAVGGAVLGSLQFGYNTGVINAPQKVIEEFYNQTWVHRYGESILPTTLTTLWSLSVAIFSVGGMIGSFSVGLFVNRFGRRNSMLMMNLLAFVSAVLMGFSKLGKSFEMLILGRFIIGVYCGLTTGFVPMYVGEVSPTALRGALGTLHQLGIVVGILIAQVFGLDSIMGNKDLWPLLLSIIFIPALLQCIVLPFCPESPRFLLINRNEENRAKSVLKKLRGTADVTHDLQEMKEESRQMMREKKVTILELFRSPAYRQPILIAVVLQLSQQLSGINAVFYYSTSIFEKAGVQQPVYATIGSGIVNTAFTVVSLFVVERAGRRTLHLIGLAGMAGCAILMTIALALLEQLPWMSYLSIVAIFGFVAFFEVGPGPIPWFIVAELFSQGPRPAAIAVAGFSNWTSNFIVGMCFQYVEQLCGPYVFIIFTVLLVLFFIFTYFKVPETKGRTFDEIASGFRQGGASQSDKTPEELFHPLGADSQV

Structure (SMILES)	inhibition [1]	inhibition [2]	inhibition [3]
CC[C@H](NC(=O)c1ccc(NC(=O)OC(C)(C)C)cc1)C(=O)N[C@@H](CO)C(=O)NCCCCc1ccccc1	1.96%	1.3%	-0.11%
CC(C)(C)CC(C)(C)c1ccc(O)c(C(=O)Nc2ccc([N+](=O)[O-])cc2)c1	1.13%	1.55%	0.23%
O=C(/C=C/c1ccc(Cl)c(Cl)c1)NC1CCC(CN2CCC(c3c[nH]c4ccncc34)CC2)CC1 (stereo unspecified)	0.22%	0.56%	0.65%
CCCCCCOc1ccc(C(=O)N[C@H]2CCN(CCCCCNC(=O)/C=C/c3ccc(Cl)c(Cl)c3)C2)cc1	0.31%	-0.9%	1.12%
CC1CN(c2cnn(C/C=C/c3ccc(NC(=O)c4ccc([N+](=O)[O-])cc4)cc3)c(=O)c2Cl)CC(C)N1 (stereo unspecified)	-0.1%	1.74%	0.18%
O=C(Nc1cccc(-c2ccc(-c3nc4ccccc4[nH]3)s2)c1)c1ccncc1	1.95%	9.91%	3.84%
CN1CCN(c2ccc(Nc3c4ccccc4nc4ccccc34)cc2)CC1	7.02%	6.39%	5.74%
CCC[C@@H]([C@@H](CC(C)C)C(=O)N[C@@H](CCCCNC(=O)c1ccccn1)C(=O)Nc1nccs1)N(O)C=O	4.93%	6.98%	1.73%
CC(C)(CC1CCCCC1)NC(=O)[C@H](CC1CCCCC1)Nc1ccc(C#N)c2ccccc12	1.82%	1.4%	-1.9%
Cc1ccc(C(=O)Nc2ccc(Nc3ccnc4cc(-c5ccncc5)ccc34)cc2O)cc1	-0.09%	-0.05%	1.37%
Cc1cc(N[C@@H](Cc2ccccc2)C(=O)NC2CCCC2)nc(NCC2CCCCC2)n1	3.03%	3.67%	0.45%
CCCc1ccc(N2C(N)=NC(N)=NC2(C)C)cc1	1.9%	1.17%	-2.29%
CCOc1ccc(-n2nc3c(Cl)nnc(-c4ccccc4)c3c2-c2ccccc2)cc1	4.48%	6.02%	0.01%
COc1cc(CN2CCC(CO)(Cc3cccc(C(F)(F)F)c3)CC2)c(Cl)cc1O	0.06%	-1.69%	-0.81%
CN1CCN(CCCSc2ccc3c(c2)ncn3-c2cc(OCc3ccccc3C(F)(F)F)c(C(N)=O)s2)CC1	8.47%	11.1%	0.97%
c1ccc(CCNc2nc(NCC(c3ccccc3)c3ccccc3)c3nc[nH]c3n2)cc1	4.2%	3.7%	1.17%

Structure (SMILES)	inhibition [1]	inhibition [2]	inhibition [3]
COC(=O)c1ccc2[nH]cc(C3CCN(CCC4CCN(C(=O)/C=C/c5ccc(Cl)c(Cl)c5)CC4)CC3)c2c1	6.59%	4.72%	5.91%
CN(C)CCCSc1ccccc1NC(=O)C=Cc1ccccc1	5.73%	7.21%	6.85%
CN(c1ccc(NC(=O)Nc2cc(C(C)(C)C)on2)cc1)c1ccnc(NCCOC(=O)Nc2cc(C(C)(C)C)on2)n1	10.6%	7.48%	11.5%
Cc1cnc(NCCc2ccc(F)cc2)nc1N[C@@H](CC(C)C)C(=O)Nc1ccccc1	5.17%	4.05%	4.26%
O=c1cc(NCCCNCc2cc(F)cc(C(F)(F)F)c2)[nH]c2ccccc12	-0.27%	-0.14%	4.38%
COc1ccc2ncc(F)c(CCN3CCC(NCc4cc(C)c5c(c4)OCCO5)CC3)c2n1	11.1%	15.4%	5.07%
COc1cc2cc(C(=O)Nc3ccccc3)c(N)nc2cc1OC	0.36%	1.61%	0.18%
c1ccc(C2CCC(N3CCC(N4CCCC4)CC3)CC2)cc1 (stereo unspecified)	0.84%	-0.62%	1.54%
c1ccc2[nH]c(-c3ccc(-c4ccc(CN5CCN(c6ccncc6)CC5)cc4)s3)nc2c1	6.21%	6.05%	1.74%
Cc1cc(NC(=O)c2sc3ccccc3c2O)no1	2.41%	1.84%	0.64%
COc1cc(NC(=O)c2ccc3c(=O)n(Cc4ccccc4)c(=S)[nH]c3c2)cc(OC)c1OC	5.79%	7.58%	7.73%
CCN(CCCN1CCCCC1)c1cc(C)nc(Nc2ccc(Br)cc2F)n1	0.13%	2.96%	1.34%
O=C(/C=C/c1ccc(Cl)c(Cl)c1)NCCCCCN1CC[C@H](NC(=O)/C=C/c2ccccc2)C1	0.76%	0.86%	-0.08%
CN(C)CCN(C)Cc1ccc(-c2ccc3c(Nc4ccc(Oc5ccccn5)cc4)ccnc3c2)o1	-2.89%	-0.77%	-2.18%
CCCCCN1CCCC(NS(=O)(=O)c2ccc(C(=O)Nc3cccc(C(F)(F)F)c3)cc2)C1 (stereo unspecified)	1.16%	2.32%	0.39%
CN(C)CCOc1ccc(-c2cc(-c3ccc(Cl)c(O)c3)c(-c3ccnc(N)n3)o2)cc1	2.11%	2.73%	3.05%
